Source: PubChem (several laboratories)
Mtb FBA inh: inhibits M. tuberculosis FBA enzyme; purified M. tuberculosis FBA, fluorescence read-out; inhibition, % at 1 µM; actives 2.3% (n = 360,000); AID 588726; in the data active = inhibition above about 27%;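 also: 0% = vehicle and 100% = reference inhibitor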
Mtb bLac sens: beta-lactam sensitization of Mtb H37Rv; M. tuberculosis H37Rv growth with meropenem, percent inhibition; inhibition, % at 25 µM; actives 0.27% (n = 330,000); AID 434955; call rule not given here;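 also: growth measured after seven days incubation then overnight dye step; 0% = bacteria only wells and 100% = bacteria with antibiotic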
Rv3671c inh: inhibitors of M. tuberculosis serine protease Rv3671c | actives 0.048% (n = 320,000) | inhibition, % at 5.96 µM; in the data active = inhibition above about 38%;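 also: extracellular domain of Rv3671c used as enzyme; 0% = enzyme with DMSO and 100% = no enzyme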
Target sequence (P9WHR9 whole entry, looked up, the tested form may be a part): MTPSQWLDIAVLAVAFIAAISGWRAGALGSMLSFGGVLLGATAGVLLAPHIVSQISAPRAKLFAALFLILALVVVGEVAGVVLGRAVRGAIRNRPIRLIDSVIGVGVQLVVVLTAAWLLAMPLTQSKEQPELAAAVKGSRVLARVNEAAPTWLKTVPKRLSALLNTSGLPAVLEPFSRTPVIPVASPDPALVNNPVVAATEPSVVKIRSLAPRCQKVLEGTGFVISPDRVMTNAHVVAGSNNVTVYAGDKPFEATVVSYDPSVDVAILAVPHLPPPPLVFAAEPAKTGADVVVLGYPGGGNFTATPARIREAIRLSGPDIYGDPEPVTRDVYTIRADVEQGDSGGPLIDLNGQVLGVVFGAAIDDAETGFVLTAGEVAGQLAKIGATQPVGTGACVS
GDH-TPI inh: GDH-TPI coupled enzyme inhibition counter-screen; GDH-TPI coupled enzyme counterscreen, NADH absorbance; inhibition, % at 4.8 µM; actives 1.2% (n = 360,000); AID 588335; in the data active = inhibition above about 30%;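 also: 0% = DMSO wells and 100% = wells lacking the enzyme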
FadD28 binding: blocks FadD28 binding to the bisubstrate probe; fluorescence polarization; inhibition, % at 12.5 µM; actives 0.22% (n = 360,000); in the data active = inhibition above about 8.5%, passing the limit was not always enough
Mtb UGM inh: blocks M. tuberculosis UGM enzyme; P9WIQ1; purified UGM, fluorescence polarization probe displacement; inhibition, % at 10 µM; actives 0.06% (n = 320,000); in the data active = inhibition above about 10%, passing the limit was not always enough
Starred values were filed as active, the others as inactive; x = no result shown; + = active, no number. Rows were chosen to be rich in hits. Some 3.7% of all compounds tested hit in one or more screens of this group.

SMILES	Mtb FBA inh	Mtb bLac sens	Rv3671c inh	GDH-TPI inh	FadD28 binding	Mtb UGM inh
COC(=O)C=CSC(=S)C1CCCC1=N (configuration not stated)	-3.8	x	x	20.4	-4.6	x
CCCn1c2ccccc2c2cnn(CC(=O)NCCCN3CCCC(C)C3)c(=O)c21 (configuration not stated)	11.1	-4.3	0.2	1.9	-5.1	0.2
CC(C)c1cc(C(C)C)n2nc(N)nc2n1	18.4	-1.3	4.7	5.6	-2.6	-0.7
COc1ccc(-c2c(-c3cc(OC)cc(OC)c3)n(C)c3ccc(-c4cccc5[nH]ccc45)cc23)cc1	121.3*	2.9	-2.5	27.7	-2.1	2.0
CCC(C)Nc1nc(N)c([N+](=O)[O-])c(Nc2ccccc2OC)n1 (configuration not stated)	1.7	69.2	-8.6	39.3*	-2.4	2.0
CCc1nc2ccc(C(=O)Nc3ccc4c(c3)OCC(=O)N4)cn2c1N(C)C(=O)Cc1ccccc1	-1.5	x	x	3.1	-2.6	x
CCOC(=O)N1CCC(N2C(=O)c3ccccc3C2Nc2ccc3c(C)cc(=O)oc3c2)CC1 (configuration not stated)	+	-9.0	-1.4	20.2	-1.3	-0.4
Cc1c(N2C(=O)CS/C2=N\N=C\c2ccccc2O)c(=O)n(-c2ccccc2)n1C	-0.9	-2.7	-6.9	31.6*	-0.2	1.4
Cc1ccc(C2N(C)c3ccccc3-c3nc4ccccc4n32)o1 (configuration not stated)	183.1*	9.3	4.7	19.1	-0.6	-4.0
O=C(NCc1ccco1)c1ccccc1	1.9	5.9	3.6	2.5	-0.7	-3.4
O=C1c2ccccc2NC(c2cccc([N+](=O)[O-])c2)N1CCc1ccccc1 (configuration not stated)	-2.1	-2.6	10.6	4.2	-3.3	-0.6
CCOC(=O)c1sc(=S)n(CC)c1NC(=O)C1CC1	1.9	-1.9	3.1	35.1*	-2.0	1.7
CCOC(=O)c1sc(=S)n(-c2ccccc2Cl)c1C	2.5	-4.3	1.8	39.3*	-1.8	-0.7
Cc1ccc(-c2c(C#N)c(N)n3c(nc4ccccc43)c2C#N)cc1	118.9*	-4.0	-6.3	12.0	-0.9	-0.3
CCNC(=O)C1(C)CCCN1C(=O)c1ccc(C#N)cc1 (configuration not stated)	2.8	x	x	-0.9	-0.9	x
Cc1ccc(S(=O)(=O)c2c(N)n(CCCO)c3nc4ccccc4nc23)cc1	143.2*	-7.1	-64.3	21.2	-2.9	1.5
Cc1cn([C@H]2C[C@H](O)[C@@H](CNC(=O)c3ccccn3)O2)c(=O)[nH]c1=O	-1.0	x	x	4.3	1.2	x
CC(CC(=O)Nc1ccc2c(c1)c(=O)n(C)n2-c1ccccc1)c1ccccc1 (configuration not stated)	12.8	x	x	4.6	-2.7	x
CCOCCn1c(=NC(=O)c2cc3ccccc3oc2=O)sc2cc(S(N)(=O)=O)ccc21	-0.5	7.2	-4.6	45.6*	-0.4	-2.0
CCNc1nc(NC(C)C)nc(Nn2cnnc2)n1	-0.7	0.0	5.3	0.4	-1.9	-1.0
O=c1ccc(=O)n(CCc2ccccn2)[nH]1	-0.4	x	x	6.9	-2.7	x
O=C(NCc1ccco1)c1ccc(=O)oc1	-0.7	-15.8	-1.4	49.7*	0.3	-0.9
CCCOc1ccc(C(=O)c2nc3c(n2O)CCCCC3)cc1	-1.4	94.6	-8.8	31.4*	-2.2	3.6
CCC(CC)c1nn2c(N)c(/C=C3\C=Nc4ccccc43)c(=O)nc2s1	+	-12.0	-8.4	18.6	-2.2	3.9
COC(=O)c1[nH]c2cccc(OC)c2c1NC(=O)CN1CC(C)OC(C)C1 (configuration not stated)	10.7	-4.6	8.4	-2.2	0.0	2.8
SMILES	Mtb FBA inh	Mtb bLac sens	Rv3671c inh	GDH-TPI inh	FadD28 binding	Mtb UGM inh
COC(=O)c1ccc(C(=O)OC)c(NC(=S)N2CCCC2)c1	2.6	-1.4	-1.2	2.1	0.0	1.3
COc1ccc(OCC(O)CN2CCC(CN3C(=O)c4cccc5cccc(c45)C3=O)CC2)cc1 (configuration not stated)	22.6	67.7	-6.1	45.2*	-4.7	2.1
CCN(CC)C1=CC(=[N+]2CCCC2)CC(C)(C)C1	-4.5	-3.6	-2.1	43.0*	-1.3	1.0
CCCCc1cc(=O)oc2cc(OCC(=O)NCc3ccccn3)c(Cl)cc12	1.3	-5.7	-0.1	3.0	0.8	-0.5
Cc1[nH]nc2c1C(c1ccc(N(C)C)cc1)C1=C(CC(C)(C)CC1=O)N2 (configuration not stated)	-0.6	-0.1	-1.0	-0.3	-1.0	2.7
Cc1ccccc1-n1nc2c(c1NC(=O)/C=C\c1ccc3c(c1)OCO3)CSC2	2.1	-0.5	-24.4	32.2*	-2.6	1.2
CCCc1cc(=O)oc2cc(OCC(=O)N3CCN(Cc4ccc5c(c4)OCO5)CC3)ccc12	15.1	-9.4	-8.6	7.1	-1.9	0.7
COc1ccc2cc3cc(C(=O)NCc4ccccn4)oc3nc2c1	+	16.8	-6.2	27.3	1.3	0.7
O=C(O)CCN(CCC(=O)O)c1ccccc1	2.5	-10.1	2.9	0.6	-1.7	-0.7
CN(C(=O)COC(=O)c1ccccc1NCc1ccco1)c1c(N)n(Cc2ccccc2)c(=O)[nH]c1=O	114.7*	-3.8	-2.5	2.1	-1.4	0.5
Cc1ccc(CNC(=O)C2CCC(=O)N(CC3CCCCC3)C2)o1 (configuration not stated)	-4.0	-0.4	0.6	-0.3	-2.6	0.8
CCOC(=O)c1cc2c(=O)n3ccccc3nc2n(CC2CCCO2)c1=NC(=O)/C=C/c1ccccc1 (configuration not stated)	+	40.8	-8.9	25.6	-0.4	0.1
O=C(NCCCN1CCOCC1)c1cccc(S(=O)(=O)Nc2ccccc2Cl)c1	-0.3	2.4	-3.2	-0.4	-4.8	-1.5
CCCCCCC(NC(=O)Cc1ccc2ccccc2c1)C(=O)O (configuration not stated)	0.7	x	x	4.5	0.0	x
Cc1ccccc1CS(=O)(=O)CC(O)CN1CCCC1=O (configuration not stated)	+	-6.3	-11.2	0.0	-2.2	-4.4
COC(=O)CNC(=O)CSc1nc2sc(-c3ccccc3)cc2c(=O)n1-c1ccccc1	1.3	97.0	-8.8	46.9*	-2.5	0.4
O=C(N/N=C/c1cc(Br)c(O)c(Br)c1)c1cc2c(ccc3ccccc32)o1	4.7	35.4	x	32.6*	25.3*	0.3
COCCCNC(=O)Cn1nc(-c2ccc(C)cc2)ccc1=O	8.5	0.6	5.6	8.5	-1.7	2.0
O=C1Nc2ccccc2/C1=N\N=C\c1ccc(O)c(O)c1	-7.6	-2.0	1.9	35.8*	3.2	0.7
